In this assay the test system is HL-1. In words: protection of cardiomyocytes from stress damage, SAR follow-up, cell-based, panel, H9c2 and HL-1, ATP luminescence, set 2 (AID 651871).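 Also: cells exposed to stressor for 2 h before ATP readout; reference of the scale not given here.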 Conditions: H9c2/HL-1 cardiomyocytes, 2-deoxyglucose stress, with 2-deoxyglucose, run 16, at 19.8 µM (top of the series).

“And” between values parts separate entries of the source, which are not always exact repeats. Equal values may be shown once.

For the compound `COc1ccc2c(c1OC)C(=O)N1c3ccccc3C(=O)N(Cc3cccc(Cl)c3Cl)C21` (stereo unspecified), the activity (protection/inhibition) was 50.9% and 45%.

The values are drawn from PubChem BioAssay AID651871 (Sanford-Burnham Center for Chemical Genomics, 2012).
